Inconclusive results are not listed. Calls of active or inactive are those of the source. Unless noted, the call rests on the fitted dose curve.
Columns and labels:
[1] = biological target: Lysosomal acid glucosylceramidase (Homo sapiens) (UniProt P04062); experiment: Glucocerebrosidase-p2 (AID 348; in the data active means potency below about 10 µM; further: potency means the concentration at half of the fitted maximal effect); settings: purified GBA, blue fluorogenic substrate, 40 min
In short: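 Normal human glucocerebrosidase (0.2 nM) with blue fluorogenic substrate (80 uM final) in citrate/phosphate pH 5.9 with 10mM sodium taurocholate, 0.01% tween-20; 40 min RT, NaOH/glycine stop; fluorescence Ex 365/Em 440; AC50 from a titration from 0.6 nM upwards.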

[2] = NFAT Signaling Pathway (AID 444; active means well fitted curve in either direction with a large enough effect, not every such curve was filed as active;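 further: carbachol stimulus at about its EC50 of 1 µM final; on the % scale 0 is the no-effect control and ±100 the full control effect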); settings: Jurkat NFAT-bla M1, carbachol, beta-lactamase ratio, 5 h; at 7.69 µM (top of the series) unless noted
In short: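 Jurkat cells with NFAT-driven β-lactamase reporter and co-expressed M1 receptor, stimulated with carbachol (final 1 uM, ~EC50), compound titration, 5 h at 37 °C. CCF4 loaded 1 h at RT; 460/530 nm ratio gave %activity and AC50.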

[3] = Stat Signaling Pathway (AID 446; active means well fitted curve in either direction with a large enough effect, not every such curve was filed as active;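 further: ME-180 cervical cancer cells given 40 pM IL-6 alongside compound; SIE-controlled beta-lactamase reporter measured as 460/530 nm FRET emission ratio; on the % scale 0 is the no-effect control and ±100 the full control effect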); settings: ME-180 SIE beta-lactamase reporter, IL-6 stimulated, 5 h; at 7.69 µM (top of the series) unless noted
In short: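 Overnight-plated ME-180 cells bearing a STAT Inducible Element beta-lactamase reporter; 5 h co-exposure to compound and 40 pM IL-6; values normalized to 300 pM IL-6 and 125 nM JAK inhibitor controls.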

[4] = biological target: Glucocorticoid receptor (Homo sapiens) (UniProt P04150); experiment: GR-EFC Redistribution (AID 451); settings: CHO-K1 GR-EFC translocation, beta-gal luminescence, 2 h; further: potency means the concentration at half of the fitted maximal effect
Chain of Glucocorticoid receptor (Homo sapiens) (P04150 whole entry, looked up, the tested form may be a part): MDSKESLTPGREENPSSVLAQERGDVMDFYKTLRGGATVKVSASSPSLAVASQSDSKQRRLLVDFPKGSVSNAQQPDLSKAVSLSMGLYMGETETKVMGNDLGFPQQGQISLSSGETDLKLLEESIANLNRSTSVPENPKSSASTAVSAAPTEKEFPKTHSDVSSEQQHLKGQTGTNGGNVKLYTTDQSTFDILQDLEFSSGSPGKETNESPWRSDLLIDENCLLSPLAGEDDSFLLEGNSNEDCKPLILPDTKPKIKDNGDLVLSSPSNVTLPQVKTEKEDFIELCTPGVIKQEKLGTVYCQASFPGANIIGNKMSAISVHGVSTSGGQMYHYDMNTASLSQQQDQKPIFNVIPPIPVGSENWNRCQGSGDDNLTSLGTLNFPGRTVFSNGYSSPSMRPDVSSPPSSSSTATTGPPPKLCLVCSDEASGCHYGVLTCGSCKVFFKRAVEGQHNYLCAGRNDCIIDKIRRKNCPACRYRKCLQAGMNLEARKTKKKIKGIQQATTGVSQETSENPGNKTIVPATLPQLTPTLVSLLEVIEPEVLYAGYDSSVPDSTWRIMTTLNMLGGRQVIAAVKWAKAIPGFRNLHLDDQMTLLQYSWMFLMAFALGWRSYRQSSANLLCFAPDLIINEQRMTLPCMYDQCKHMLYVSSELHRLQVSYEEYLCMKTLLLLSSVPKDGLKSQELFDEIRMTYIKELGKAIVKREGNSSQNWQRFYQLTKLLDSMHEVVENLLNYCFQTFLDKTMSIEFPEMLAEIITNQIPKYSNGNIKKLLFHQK
In short: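 CHO-K1 cells expressing nuclear EA and GR-ED fragments of b-gal; compounds titrated up to 46 uM final, 2 h at 37 C. GR nuclear translocation read as complemented b-gal luminescence after 1 h RT detection.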

[5] = biological target: Mitogen-activated protein kinase 10 (Mus musculus) (UniProt Q61831); experiment: JNK3 AlphaScreen Assay (AID 530; active means well fitted curve in either direction with a large enough effect, not every such curve was filed as active;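 further: kinase came from lysate of stimulated human HepG2 cells; signal reports phosphorylation of biotinylated GST-cJun 1-79 at Ser73 with 10 µM ATP; on the % scale 0 is the no-effect control and ±100 the full control effect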); settings: JNK3 lysate, c-Jun phosphorylation; series mostly up to 57.1 µM
In short: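 Activity was read by AlphaScreen after JNK3-containing HepG2 lysate (cytokine pre-activated) phosphorylated biotinylated GST-cJun with 10 uM ATP at room temperature. Phospho-Ser73 cJun antibody with Protein-A acceptor beads provided detection.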

[6] = biological target: 3',5'-cyclic-AMP phosphodiesterase 4B (Homo sapiens) (UniProt Q07343); experiment: qHTS Assay for Inhibitors of PDE-IV (AID 607; active means well fitted activation curve with a large enough effect in the main read-out, with a control signal flat, not every such curve was filed as active; further: % of control where 0% means no effect); settings: HEK293 ACTOne CNG channel cells, membrane potential fluorescence; series mostly up to 22.9 µM
Chain of 3',5'-cyclic-AMP phosphodiesterase 4B (Homo sapiens) (Q07343 whole entry, looked up): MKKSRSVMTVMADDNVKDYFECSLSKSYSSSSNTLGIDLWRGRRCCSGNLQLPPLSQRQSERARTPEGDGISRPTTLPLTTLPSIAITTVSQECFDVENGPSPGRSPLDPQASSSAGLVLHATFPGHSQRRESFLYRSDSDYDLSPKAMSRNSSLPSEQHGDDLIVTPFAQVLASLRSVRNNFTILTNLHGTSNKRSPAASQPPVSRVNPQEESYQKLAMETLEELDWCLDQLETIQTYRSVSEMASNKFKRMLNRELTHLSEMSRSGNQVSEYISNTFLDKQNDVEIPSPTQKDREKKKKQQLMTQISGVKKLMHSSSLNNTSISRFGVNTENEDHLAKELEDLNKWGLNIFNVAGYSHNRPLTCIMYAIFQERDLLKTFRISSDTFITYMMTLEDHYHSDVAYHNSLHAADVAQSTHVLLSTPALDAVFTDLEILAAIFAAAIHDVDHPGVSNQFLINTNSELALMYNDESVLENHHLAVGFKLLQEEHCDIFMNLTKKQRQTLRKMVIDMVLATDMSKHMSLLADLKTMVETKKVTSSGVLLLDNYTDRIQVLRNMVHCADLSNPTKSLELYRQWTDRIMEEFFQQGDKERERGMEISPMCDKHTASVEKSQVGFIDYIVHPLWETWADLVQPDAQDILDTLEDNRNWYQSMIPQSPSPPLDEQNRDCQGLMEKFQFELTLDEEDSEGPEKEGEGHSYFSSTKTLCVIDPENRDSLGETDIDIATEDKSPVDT
In short: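 Live HEK293 cells with a modified cyclic nucleotide-gated (CNG) channel report intracellular cAMP via membrane-potential dye fluorescence (ex 535/em 590 nm). Endogenous PDE-IV was targeted. Compounds were tested at up to 22.9 uM final; RO 20-1724 100 uM served as control.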

[7] = biological target: Cytochrome P450 3A4 (Homo sapiens) (UniProt P08684); experiment: qHTS Assay for Activators of Cytochrome P450 3A4 (AID 885; active means well fitted curve in the direction sought with a large enough effect; an effect the other way counts as inactive or inconclusive; further: nearly all actives have a fitted effect of over 65% in size); settings: recombinant CYP3A4, Luciferin-PPXE luminescence, 60 min; series mostly up to 57.1 µM
Chain of Cytochrome P450 3A4 (Homo sapiens) (P08684 whole entry, looked up): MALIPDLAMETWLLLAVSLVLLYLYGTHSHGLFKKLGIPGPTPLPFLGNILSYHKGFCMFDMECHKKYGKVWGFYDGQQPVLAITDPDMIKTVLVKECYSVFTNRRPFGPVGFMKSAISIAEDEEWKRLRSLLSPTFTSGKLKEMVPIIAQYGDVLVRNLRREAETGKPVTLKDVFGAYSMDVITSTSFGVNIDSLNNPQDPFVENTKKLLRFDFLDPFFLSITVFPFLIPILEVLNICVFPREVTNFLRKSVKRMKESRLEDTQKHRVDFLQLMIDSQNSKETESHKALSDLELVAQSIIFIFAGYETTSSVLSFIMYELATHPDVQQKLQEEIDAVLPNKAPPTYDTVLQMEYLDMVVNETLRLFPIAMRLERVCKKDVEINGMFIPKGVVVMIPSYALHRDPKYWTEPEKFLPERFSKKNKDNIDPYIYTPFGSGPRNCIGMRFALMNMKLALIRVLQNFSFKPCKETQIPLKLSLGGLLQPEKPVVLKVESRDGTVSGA
In short: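 Using 20nM recombinant human CYP3A4 in potassium phosphate (200mM), substrate Luciferin-PPXE at 25uM, luminescent luciferin detection followed a 60-min RT NADPH reaction; data scaled to 57 uM ketoconazole.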

[8] = qHTS Assay for Lipid Storage Modulators (AID 1519); settings: Drosophila S3 cells, BODIPY lipid droplet/cell ratio, laser cytometry, cells loaded with oleic acid; for activity change, negative = inhibition: at 57.5 µM (top of the series)
In short: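 Cells seeded at 5,000 per well were treated with compounds over a concentration series and loaded with oleic acid (400 uM, as added). Lipid droplet fluorescence (488 nm excitation, 500-530 nm channel) was read by laser-scanning cytometry and normalized to 20 uM Triacsin C.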

[9] = Primary qHTS for small molecule stabilizers of the endoplasmic reticulum resident proteome: Secreted ER Calcium Modulated Protein (SERCaMP) assay (AID 1508630; active means well fitted curve in the direction sought with a large enough effect; an effect the other way counts as inactive or inconclusive; further: on the % scale 0 is the no-effect control and ±100 the full control effect); settings: SH-SY5Y GLuc-SERCaMP (Gaussia luciferase released on ER calcium loss) secretion, thapsigargin, luminescence; series mostly up to 38.4 µM
In short: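 The SH-SY5Y reporter protocol was run at 3 concentrations up to 38.3 uM (primary) or 11 concentrations (follow-up): 16 h compound, 100 nM thapsigargin for 4 h, then extracellular luciferase luminescence.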

[10] = biological target: Cytochrome P450 1A2 (Homo sapiens) (UniProt P05177); experiment: p450-cyp1a2 (AID 410); settings: recombinant CYP1A2, luciferin-ME demethylation, luminescence; series mostly up to 57 µM; further: potency means the concentration at half of the fitted maximal effect;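 on activity change, negative = inhibition: -100% = full effect of reference inhibitor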
Chain of Cytochrome P450 1A2 (Homo sapiens) (P05177 whole entry, looked up): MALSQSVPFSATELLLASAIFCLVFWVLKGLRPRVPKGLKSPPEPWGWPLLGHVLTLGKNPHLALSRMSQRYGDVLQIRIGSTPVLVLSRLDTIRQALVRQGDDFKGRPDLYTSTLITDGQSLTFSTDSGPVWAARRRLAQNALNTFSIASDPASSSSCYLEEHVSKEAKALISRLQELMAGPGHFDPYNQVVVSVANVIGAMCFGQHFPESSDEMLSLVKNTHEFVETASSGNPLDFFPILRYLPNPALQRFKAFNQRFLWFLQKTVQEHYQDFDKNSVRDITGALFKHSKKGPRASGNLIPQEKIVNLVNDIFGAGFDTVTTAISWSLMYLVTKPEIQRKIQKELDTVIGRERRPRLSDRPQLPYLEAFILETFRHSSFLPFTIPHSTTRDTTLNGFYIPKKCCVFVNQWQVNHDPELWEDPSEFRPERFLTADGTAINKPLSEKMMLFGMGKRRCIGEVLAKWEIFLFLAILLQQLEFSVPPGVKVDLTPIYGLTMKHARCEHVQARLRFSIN
In short: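 O-Demethylation of luciferin 6' methyl ether by human CYP1A2 is monitored as luciferase luminescence. Substrate sits at Km (100uM); enzyme is 20nM. Values are scaled to 57 uM furafylline as maximal inhibition.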

[11] = biological target: Glucocorticoid receptor (Homo sapiens) (UniProt P04150); experiment: GR-GFP Redistribution (AID 450;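 active means compounds whose dose series gives a full or clear partial fitted curve of increased nuclear translocation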; further: potency means the concentration at half of the fitted maximal effect); settings: U2OS GR-GFP nuclear translocation, laser cytometry, 2 h
[12] = biological target: Cytochrome P450 2C19 (Homo sapiens) (UniProt P33261); experiment: qHTS Assay for Inhibitors and Substrates of Cytochrome P450 2C19 (AID 899; active means well fitted curve in the direction sought with a large enough effect; an effect the other way counts as inactive or inconclusive; further: potency means the concentration at half of the fitted maximal effect; nearly all actives have a fitted effect of over 60% in size); settings: recombinant CYP2C19, luciferin-H EGE luminescence; series mostly up to 57.1 µM
Chain of Cytochrome P450 2C19 (Homo sapiens) (P33261 whole entry, looked up): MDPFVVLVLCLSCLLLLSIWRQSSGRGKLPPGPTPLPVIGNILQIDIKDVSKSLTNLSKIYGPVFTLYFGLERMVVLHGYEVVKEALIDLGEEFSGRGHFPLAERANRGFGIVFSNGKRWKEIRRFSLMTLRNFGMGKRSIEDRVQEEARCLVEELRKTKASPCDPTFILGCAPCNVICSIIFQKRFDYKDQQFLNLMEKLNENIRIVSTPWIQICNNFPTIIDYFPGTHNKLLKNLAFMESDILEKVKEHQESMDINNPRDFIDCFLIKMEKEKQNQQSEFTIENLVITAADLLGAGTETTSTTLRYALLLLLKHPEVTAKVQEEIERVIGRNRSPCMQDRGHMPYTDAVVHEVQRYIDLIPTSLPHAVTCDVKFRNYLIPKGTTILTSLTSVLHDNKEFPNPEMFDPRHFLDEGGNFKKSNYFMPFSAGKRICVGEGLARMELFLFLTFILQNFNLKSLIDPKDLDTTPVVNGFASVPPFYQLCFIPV
In short: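 Luminescent read-out of luciferin formed from Luciferin-H EGE (10uM, equal to KM). Enzyme 5nM in 50mM KPO4; compound added, 10 min at 37C, then NADPH regenerating system for 60 min at 37C. Full inhibition defined by 57uM ketoconazole.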

[13] = Confirmation and Secondary Assay for Modulators of Hemoglobin Beta Chain Splicing at IVS2 654 locus (AID 910; active means well fitted curve in the direction sought with a large enough effect; an effect the other way counts as inactive or inconclusive;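 further: HeLa cells stably carrying EGFP split by mutant beta-globin IVS2-654 intron; % of control where 0% means no effect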); settings: HeLa EGFP-654 splicing reporter, GFP fluorescence, 48 h; series mostly up to 38.3 µM
In short: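 HeLa cells stably expressing EGFP interrupted by β-globin IVS2-654 intron, seeded overnight in Opti-MEM/2% FCS, then treated 2 days at 37 °C. Restored splicing read as total peak GFP intensity per well by laser scanning cytometry (488 nm excitation, 500–520 nm emission); 500 nM antisense PNA as control.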

[14] = qHTS Assay for Identification of Small Molecule Agonists for Hypoxia Response Element Signaling Pathway (AID 914; active means well fitted activation curve with a large enough effect in the signal ratio, with a control signal flat, not every such curve was filed as active; the % refers to the signal ratio; further: potency means the concentration at half of the fitted maximal effect; on activation: % of control where 0% means no effect); settings: ME-180 HRE-bla reporter, beta-lactamase ratio, CoCl2, 17 h; activation: stronger effect = higher value
In short: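 HRE-bla ME-180 cells with beta-lactamase reporter under hypoxia response element, compounds with EC50 CoCl2 for 17 hours at 37 C. CCF4 substrate, 460nm/530nm emission ratio gave %Activity; AC50 from titration series.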

[15] = Confirmation and Secondary Assay for Modulators of Hemoglobin Beta Chain Splicing at IVS2 705 locus (AID 930; active means well fitted curve in the direction sought with a large enough effect; an effect the other way counts as inactive or inconclusive;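 further: HeLa cells stably expressing the EGFP-705 splicing reporter; GFP fluorescence per well restored by corrected splicing of the IVS2-705 intron in EGFP; % of control where 0% means no effect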); settings: HeLa EGFP-705 splicing reporter, GFP fluorescence, 48 h; series mostly up to 38.3 µM
In short: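 HeLa cells stably carrying EGFP interrupted by mutant beta-globin intron 2 (IVS2-705) treated 2 days at 37C with compound; 500 nM antisense PNA as control. Correct splicing read as total peak GFP intensity per well by laser-scanning cytometry.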

[16] = biological target: Ubiquitin carboxyl-terminal hydrolase 1 (Homo sapiens) (UniProt O94782); experiment: Inhibitors of USP1/UAF1: Pilot qHTS (AID 504865; active means well fitted curve in the direction sought with a large enough effect; an effect the other way counts as inactive or inconclusive;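 further: rhodamine fluorescence freed from ubiquitin-rhodamine substrate followed over time; top concentration of the series differs between compounds; on the % scale 0 is the no-effect control and ±100 the full control effect; nearly all actives have a fitted effect of over 35% in size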); settings: purified USP1/UAF1, Ub-rhodamine cleavage fluorescence; series mostly up to 54.9 µM
Chain of Ubiquitin carboxyl-terminal hydrolase 1 (Homo sapiens) (O94782 whole entry, looked up): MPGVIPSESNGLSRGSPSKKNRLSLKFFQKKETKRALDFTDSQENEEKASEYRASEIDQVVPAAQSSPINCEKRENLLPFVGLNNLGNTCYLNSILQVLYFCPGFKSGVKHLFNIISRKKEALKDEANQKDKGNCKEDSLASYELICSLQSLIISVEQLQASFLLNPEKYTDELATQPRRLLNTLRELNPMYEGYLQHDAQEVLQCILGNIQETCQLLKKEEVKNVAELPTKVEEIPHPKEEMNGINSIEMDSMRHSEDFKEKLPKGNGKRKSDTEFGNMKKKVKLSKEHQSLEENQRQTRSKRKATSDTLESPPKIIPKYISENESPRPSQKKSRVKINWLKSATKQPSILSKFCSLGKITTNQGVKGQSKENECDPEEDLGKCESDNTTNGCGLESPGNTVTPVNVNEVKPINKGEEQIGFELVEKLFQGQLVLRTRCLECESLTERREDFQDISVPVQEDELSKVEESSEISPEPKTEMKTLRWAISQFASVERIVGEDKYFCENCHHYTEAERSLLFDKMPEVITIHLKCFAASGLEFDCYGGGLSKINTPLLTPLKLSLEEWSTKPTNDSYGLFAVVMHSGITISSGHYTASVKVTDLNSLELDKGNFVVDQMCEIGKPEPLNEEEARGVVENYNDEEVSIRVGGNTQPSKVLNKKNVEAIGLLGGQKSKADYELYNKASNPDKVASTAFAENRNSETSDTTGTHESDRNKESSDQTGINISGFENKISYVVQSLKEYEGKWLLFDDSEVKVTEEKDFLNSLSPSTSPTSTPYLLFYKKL
In short: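 Kinetic fluorescence assay: 1nM USP1/UAF1, 15 min compound preincubation, then 150nM Ub-Rho; 480/540 nm.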

[17] = AP1 Signaling Pathway (AID 357; active means well fitted curve in either direction with a large enough effect, not every such curve was filed as active; further: on the % scale 0 is the no-effect control and ±100 the full control effect); settings: ME-180 AP-1-bla reporter, EGF-induced, beta-lactamase ratio, 5 h; at 7.69 µM (top of the series) unless noted
In short: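 ME-180 cells with beta-lactamase reporter under AP-1 response element, stimulated with EC50 EGF; compounds tested in titration series, 5 h at 37 °C. CCF4 substrate added 2.5 h at room temperature; 460/530 nm emission ratio gave %activity and AC50.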

[18] = biological target: Cytochrome P450 3A4 (Homo sapiens) (UniProt P08684); experiment: qHTS Assay for Inhibitors and Substrates of Cytochrome P450 3A4 (AID 884; active means well fitted curve in the direction sought with a large enough effect; an effect the other way counts as inactive or inconclusive; further: potency means the concentration at half of the fitted maximal effect; nearly all actives have a fitted effect of over 50% in size); settings: recombinant CYP3A4, Luciferin-PPXE luminescence; series mostly up to 57.1 µM
In short: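 Luminescent readout of luciferin produced by CYP3A4 (20 nM) dealkylation of Luciferin-PPXE, 25 uM (its KM). NADPH-driven reaction ran 60 min at RT after 10 min compound preincubation; data scaled to 57 uM ketoconazole as 100% inhibition.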

[19] = measured here: cell count channel max response
[20] = measured here: lipid channel max response

Chain of Lysosomal acid glucosylceramidase (Homo sapiens) (P04062 whole entry, looked up): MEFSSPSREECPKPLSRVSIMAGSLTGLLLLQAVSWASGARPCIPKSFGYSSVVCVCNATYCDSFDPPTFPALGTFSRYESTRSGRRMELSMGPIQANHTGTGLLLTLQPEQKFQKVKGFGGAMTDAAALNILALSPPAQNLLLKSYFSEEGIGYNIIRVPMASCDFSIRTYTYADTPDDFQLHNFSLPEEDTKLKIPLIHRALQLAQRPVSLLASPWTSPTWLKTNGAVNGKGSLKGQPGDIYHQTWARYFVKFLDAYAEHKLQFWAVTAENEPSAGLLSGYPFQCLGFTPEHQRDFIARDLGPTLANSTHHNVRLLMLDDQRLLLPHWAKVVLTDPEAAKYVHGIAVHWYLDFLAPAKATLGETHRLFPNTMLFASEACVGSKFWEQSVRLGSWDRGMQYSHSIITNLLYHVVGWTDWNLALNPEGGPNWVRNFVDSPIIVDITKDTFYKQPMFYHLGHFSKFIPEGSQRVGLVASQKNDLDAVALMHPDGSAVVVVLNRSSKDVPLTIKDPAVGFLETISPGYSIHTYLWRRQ

Cn1cccc1C(=O)N1CCC2(CCCN(C(=O)Nc3ccccc3)C2)CC1
28.5%: max response [8, 20]
inactive: Potency [1] > 11.4 µM | activity change, negative = inhibition [2] -22.5% | activity, negative = inhibition [3] 4.11% | Potency [4] > 46 µM | Potency [5] | Potency [6] | Potency [7] | activity change, negative = inhibition [8] 7.87% | outcome [9]
14.7%: max response [8, 19]

Cc1noc(C)c1-c1ccc2ncnc(N(C)Cc3ccco3)c2c1
active: Potency [10] 2.51 µM | Potency [12] 5.01 µM | Potency [14] 1.58 µM
inactive: Potency [1] > 11.4 µM | Potency [11] > 46 µM | Potency [4] > 46 µM | Potency [5] | Potency [7] | Potency [13] | outcome [15] | activity change, negative = inhibition [8] 2.4% | Potency [16] | outcome [9]
23.8%: max response [8, 19]
25.4%: max response [8, 20]

COc1ccc(Oc2ncc3nc(-c4ccc(OC)cc4)c(=O)n(CCC#N)c3n2)cc1
17.2%: max response [8, 19]
inactive: Potency [1] > 11.4 µM | activity change, negative = inhibition [2] 7.68% | activity, negative = inhibition [3] 2.86% | Potency [11] > 9.22 µM | Potency [4] > 46 µM | Potency [5] | Potency [6] | activity change, negative = inhibition [8] -1.07% | outcome [9]
21%: max response [8, 20]

COc1ccc(C(=O)N2CCC3(CCCN(C(c4ccccc4)c4ccccc4)C3)CC2)cc1
2.37%: max response [8, 19]
inactive: Potency [1] > 11.4 µM | activity, negative = inhibition [3] 18.3% | Potency [4] > 46 µM | Potency [5] | activity change, negative = inhibition [8] -5.74% | outcome [9]
-2.89%: max response [8, 20]

O=c1c(-c2ccc(F)cc2)nc2cnc(N3CCOCC3)nc2n1-c1ccccc1
active: Potency [14] 1.26 µM
inactive: Potency [1] > 11.4 µM | Potency [11] > 9.22 µM | Potency [4] > 46 µM | Potency [5] | activity change, negative = inhibition [8] -4.64% | outcome [9]
7.89%: max response [8, 19]
5.39%: max response [8, 20]

O=C(Oc1ccccc1)N1CCC[C@@]2(CCN(c3ccncc3)C2)C1
13.6%: max response [8, 19]
inactive: Potency [1] > 11.4 µM | activity, negative = inhibition [3] -2.61% | Potency [4] > 46 µM | Potency [5] | Potency [6] | Potency [7] | activity change, negative = inhibition [8] 4.19% | outcome [9]
23.8%: max response [8, 20]
active: Potency [10] 20 µM | Potency [12] 5.01 µM

c1ccc(-c2cccc(N3CCCC4(CCNCC4)C3)c2)cc1
inactive: Potency [1] > 11.4 µM | activity change, negative = inhibition [2] -11% | activity, negative = inhibition [3] 8.57% | Potency [4] > 46 µM | Potency [5] | Potency [6] | activity change, negative = inhibition [8] 2.43% | outcome [9]
-2.04%: max response [8, 19]
1.36%: max response [8, 20]

CS(=O)(=O)Nc1cccc(-c2nccc(-n3ccnc3)n2)c1
active: Potency [10] 0.2 µM | Potency [18] 1.58 µM
1.42%: max response [8, 19]
5%: max response [8, 20]
inactive: activity change, negative = inhibition [17] -9.45% | activity change, negative = inhibition [2] -0.156% | activity, negative = inhibition [3] 0.985% | Potency [11] > 46 µM | Potency [4] > 46 µM | Potency [5] | Potency [6] | Potency [13] | activation [14] -11.9% | outcome [15] | activity change, negative = inhibition [8] 2.72% | Potency [16] | outcome [9]

O=S(=O)(c1ccccc1)N1CCC[C@@]2(CCN(Cc3cc(C(F)(F)F)cc(C(F)(F)F)c3)C2)C1
17.1%: max response [8, 19]
25.2%: max response [8, 20]
inactive: Potency [1] > 11.4 µM | Potency [10] | Potency [4] > 46 µM | Potency [5] | Potency [6] | activity change, negative = inhibition [8] 4.5% | outcome [9]

— PubChem BioAssay (NCATS)
